In PubChem BioAssay (Tox21):
“And” between values parts separate entries of the source, which are not always exact repeats. Equal values may be shown once. Results filed as inconclusive are left out. A call without a number means that no potency is given here. Some structures have more than one record in an assay (separate samples or runs), and their calls can disagree. The source made the active and inactive calls. The call rests on the fitted dose curve; in most records, active means well fitted cell-killing curve with a large enough effect in the repeat runs; inconclusive means weak or mixed curves, or effect the other way; inactive means flat fitted curve, though single readings scatter.

assay: qHTS RealTime-Glo MT Cell Viability Assay in HEK293 cells - 8 hour (AID 1224887); conditions: RealTime-Glo luminescence; series mostly up to 76.8 µM; further: nearly all actives have a fitted effect of over 50% in size
Description: U.S. Tox21 Program National Center for Advancing Translational Sciences [NCATS] NIH Chemical Genomics Center [NCGC] U.S. Environmental Protection Agency [EPA] National Institutes of Environmental Health Sciences [NIEHS] National Toxicology Program [NTP] U.S. Food and Drug Administration [FDA] Tox21 Assay Overview: Measure of cell viability is critical in the cell-base assay. Analysis of cell viability is necessary for the characterization of cell responses to cytotoxic drugs and environmental stress. A RealTime-Glo MT Cell Viability Assay to monitor cell viability in real time of continues cell culture during 40 hours of compound treatment was used to screen Tox21 10K library compounds in Hek293 cells. The RealTime-Glo MT Cell Viability Assay is a nonlytic, homogeneous, bioluminescent method to measure cell viability in real time using a simple, plate-based method. The assay involves adding NanoLuc luciferase and a cell-permeant prosubstrate to cells in culture. Viable cells reduce the proprietary prosubstrate to generate a substrate for NanoLuc luciferase. This substrate diffuses from cells into the surrounding culture medium, where it is rapidly used by the NanoLuc Enzyme to produce a luminescent signal. The signal correlates with the number of viable cells, making the assay well suited for cytotoxicity studies.
Tox21 Assay Protocol Summary: The mixture of Hek293 cell suspension and reagents were dispensed at 600cells/6 ul/well in 1536-well tissue culture treated black solid bottom plates using a Multidrop dispenser. After the assay plates were incubated at a 37 C/5% CO2 incubator for 5 hours, 23 nL of compounds dissolved in DMSO, positive and negative controls was transferred to the assay plate by a pintool work station. The plates were incubated at 37 C for 40 hours. The luminescence intensity were measured at 0h, 8h, 16h, 24h, 32h and 40h time points using ViewLux plate reader during compound treatment.
Potency means the concentration at half of the fitted maximal effect.

With `C[N+](C)(C)C` as the molecule, how does the Potency read?
Its Potency is “inactive”.

For `Oc1ccc(Cl)cc1Cl`, which Potency is on record?
Its Potency is “inactive”.

Which Potency does the source give for `Cc1ccc([N+](=O)[O-])cc1` here?
Its Potency is “inactive”.

For `CN(C)c1nc(=O)n(C2CCCCC2)c(=O)n1C`, which Potency is on record?
The Potency was “inactive”.

For `COc1ccc(O)c(C(C)(C)C)c1`, which Potency is on record?
Its Potency is “inactive”.

For `CSc1nc(NC(C)C)nc(NC(C)C)n1`, which Potency is on record?
The Potency was “inactive”.

Which Potency does the source give for `O=[N+]([O-])c1ccc(Cl)c([N+](=O)[O-])c1` here?
The Potency was 14 µM (active) and 17.4 µM (active).

With `COc1ccc(CO)cc1` as the molecule, how does the Potency read?
The Potency was “inactive”.

Which Potency does the source give for `CCCCSP(=O)(SCCCC)SCCCC` here?
The Potency was “inactive”.

For `NC(=O)CN1CCCC1=O`, which Potency is on record?
The Potency was “inactive”.

For `CCCCOCC1CO1` (stereo not given), which Potency is on record?
The Potency was “inactive”.

With `ClCC(Cl)CCl` as the molecule, how does the Potency read?
The Potency was “inactive”.

For `COP(=S)(OC)Oc1ccc(S(=O)(=O)N(C)C)cc1`, which Potency is on record?
The Potency was “inactive”.

For `CCC[CH2][Sn]([Cl])([Cl])[CH2]CCC`, which Potency is on record?
Its Potency is 111 nM (active).

With `CCC[CH2][Sn]([Cl])([CH2]CCC)[CH2]CCC` as the molecule, how does the Potency read?
Its Potency is 618 nM (active) and 1.23 µM (active).

With `ClC(Cl)(Cl)c1ccccc1` as the molecule, how does the Potency read?
The Potency was “inactive”.

For `Clc1ccccc1-c1nnc(-c2ccccc2Cl)nn1`, which Potency is on record?
Its Potency is “inactive”.

Which Potency does the source give for `CN(C)P(=O)(N(C)C)N(C)C` here?
Its Potency is “inactive”.

For `CC(C)=CC1C(C(=O)OCN2C(=O)C3=C(CCCC3)C2=O)C1(C)C` (stereo not given), which Potency is on record?
Its Potency is “inactive”.

For `ClCc1ccccn1`, which Potency is on record?
The Potency was “inactive”.

With `CC(C)(C#N)N=NC(C)(C)C#N` as the molecule, how does the Potency read?
Its Potency is “inactive”.

Which Potency does the source give for `ClC(Cl)(Cl)Br` here?
Its Potency is “inactive”.

For `CCNc1nc(Cl)nc(NC(C)(C)C#N)n1`, which Potency is on record?
Its Potency is “inactive”.

For `Cc1cc(Cl)ccc1N=CN(C)C`, which Potency is on record?
Its Potency is “inactive”.

For `CC1=C(C(=O)Nc2ccccc2)SCCO1`, which Potency is on record?
The Potency was “inactive”.

Which Potency does the source give for `CCOP(=O)(O)OCC` (tested in a mixture with another compound) here?
Its Potency is “inactive and 54.5 µM (active)”.

Which Potency does the source give for `CCOP(=S)(OCC)SCn1c(=O)oc2cc(Cl)ccc21` here?
Its Potency is 26.3 µM (active) and 15.5 µM (active).

For `CS(=O)(=O)NC(=O)c1cc(Oc2ccc(C(F)(F)F)cc2Cl)ccc1[N+](=O)[O-]`, which Potency is on record?
The Potency was “inactive”.

With `CC(C)CON=O` as the molecule, how does the Potency read?
The Potency was “inactive”.

For `CCCCC(C#N)(Cn1cncn1)c1ccc(Cl)cc1` (stereo not given), which Potency is on record?
The Potency was “inactive”.

Which Potency does the source give for `Oc1ccc(Cl)cc1Cc1ccccc1` here?
The Potency was 21.9 µM (active) and 26.3 µM (active) and 21.3 µM (active).

For `OCCOCCO`, which Potency is on record?
Its Potency is “inactive”.

Which Potency does the source give for `Nc1ccc([N+](=O)[O-])cc1N` here?
Its Potency is “inactive”.

Which Potency does the source give for `O=C(O)c1nn(Cc2ccc(Cl)cc2Cl)c2ccccc12` here?
The Potency was “inactive”.

With `Clc1cccc(C(Cl)(Cl)Cl)n1` as the molecule, how does the Potency read?
The Potency was “inactive”.

Which Potency does the source give for `CC(C)(O)C(=O)Nc1ccc([N+](=O)[O-])c(C(F)(F)F)c1` here?
Its Potency is 25100 nM (active).

Which Potency does the source give for `CCN(CC)C(=O)C(C)Oc1cccc2ccccc12` (stereo not given) here?
Its Potency is “inactive”.

With `CCCCCCCCCC(CC)c1ccc(S(=O)(=O)O)cc1` (stereo not given) as the molecule, how does the Potency read?
Its Potency is “inactive”.

For `O=C1Nc2ccc(Cl)cc2C(c2ccccc2)=NC1O` (stereo not given), which Potency is on record?
The Potency was “inactive”.

Which Potency does the source give for `CC(C)COC(=O)c1ccccc1C(=O)OCC(C)C` here?
Its Potency is “inactive”.
